# KDM5B inh: Primary screen for KDM5B Histone Demethylases FDH-coupled qHTS. Lysine-specific demethylase 5B (Homo sapiens), Q9UGL1. KDM5B demethylase, FDH-coupled NADH fluorescence (FDH is formaldehyde dehydrogenase). Potency, µM (top dose mostly 57.7 µM), most hits filed as inhibitors. hit rate 2.6% among 220,000; active = well fitted inhibition curve with a large enough effect; also: 0% is about no effect; nearly all actives have a fitted effect of over 70% in size
#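 Inhibition is measured as reduced NADH fluorescence generation from FDH coupling to formaldehyde release. Truncated KDM5BΔAP at 200 nM final acts on H3K4me3 peptide (12.5 µM in substrate mix) in pH 7.5 HEPES buffer with Tween-20, 30 min, room temperature.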
# The depositor's hits bear a star; i = inactive. Many of the other results were omitted from the sample, so hits are more common in it than they were. Potency is read from the fitted curve at half-maximal effect.
SMILES,KDM5B inh
CCCCn1nnc(NC(=O)COc2cccc(C)c2)n1,i
CCCOc1cc(C)c(C)cc1S(=O)(=O)N1CCCCC1,i
CN(C)C[C@@H]1CN(c2ccccn2)C[C@H]1NC(=O)Cn1c(=O)oc2ccccc21,22µM*
O=C(O)C1CCc2sc(C(=O)N3CCCC3)cc2C1 (configuration not stated),i
CCO[C@H]1CN(C(=O)c2cnc(Nc3ccccc3)nc2)C[C@@H]1O,i
Cc1nn2c(c1-c1ccccc1Oc1ccccc1)N(C(=O)Cc1ccccc1)CCC2,i
Cc1ccc(C(=O)N2CCN(c3nnc4cccc(C)n34)CC2)cc1F,28µM*
COc1cccc(CN(C)CC(=O)NC2CCCCCC2)c1OC,i
CNc1ncccc1C(=O)N[C@H](c1cccs1)C1CC(O)C1 (some centres not stated),28µM*
Cc1ccc(C(=O)C(C)OC(=O)c2c(C)noc2C)cc1C (configuration not stated),i
CNC(=O)[C@@H]1CN(C(=O)c2sc(C)nc2C)C[C@H]1c1n[nH]c(C)n1,i
NCC1CCN(C2CCCCC2)CC1,i
O=C1/C(=C/c2ccc(-c3ccc(F)cc3)o2)Cc2ccccc21,i
COc1cc(=O)n2c(c1C(=O)Nc1ccc(C)cc1F)CCCC2,i
O=C(Cc1ccccc1F)NCCc1noc(C2CC2)n1,i
CC1CCC(NC(=O)c2ccc3c(c2)N(Cc2ccccc2)C(=O)c2ccccc2S3=O)CC1 (configuration not stated),i
CS(=O)(=O)Cc1cccc(C(=O)Oc2ccc(Cl)c(Cl)c2)c1,i
O=C(c1cc2n(n1)CC(c1ccc(Cl)cc1)OC2)N1CCCCC1 (configuration not stated),i
COC[C@@H]1CN(c2cnccn2)C[C@H]1C(=O)NCCc1ccccn1,20µM*
CCCCn1c(CCC(=O)Nc2ccccc2C(C)(C)C)nc2c1c(=O)[nH]c(=O)n2CCC,i
COc1c(C)cc(Br)cc1C(=O)Nc1ccc2oc(-c3cccnc3)nc2c1,i
CCCOc1ccc(NC(=O)CCC)c2cccnc12,i
Cc1ccc(C(=O)N2CCN(c3nc4ccccc4o3)CC2)cc1,i
O=C1CO[C@H]2CN(c3ncccn3)C[C@H]2N1Cc1ccncc1,40µM*
Cc1cc(F)ccc1NS(=O)(=O)c1ccc(-c2cnc(C3CC3)o2)cc1,i
SMILES,KDM5B inh
COc1ccc(CN2CCOc3nc(-c4cccc(C(F)(F)F)c4)ncc3C2=O)cc1,i
COc1ccc(C(=O)Nc2ccc3oc(=O)ccc3c2)cc1OC,i
CC(C)CN1CCC[C@H]1c1nc(-c2ccnc(N3CCOCC3)c2)no1,32µM*
Cc1ccc(-c2nc(CNC(=O)C3CCNC3)[nH]c2-c2ccccn2)cc1 (configuration not stated),i
O=C(Nc1ccc(=O)n2c1[C@@H]1C[C@@H](CN(S(=O)(=O)c3ccccc3)C1)C2)c1ccc2c(c1)OCO2,i
O=S(=O)(N[C@H]1CO[C@H]2[C@@H]1OC[C@@H]2Nc1nccc(-c2ccc3c(c2)OCO3)n1)c1ccc2ccccc2c1,28µM*
COc1ccc(CN2CCC3(CC(Cc4ccccc4)=NO3)C2)cc1 (configuration not stated),25µM*
COc1cc(F)ccc1-c1cn(C)c(=O)n2cc(COc3ccc(C(=O)O)cc3)nc12,i
CCCn1c(N2CCN(Cc3c(F)cccc3Cl)CC2)nc2c1c(=O)[nH]c(=O)n2C,i
Cc1nn(CC(=O)NCc2cccnc2)c(=O)c2nc(-c3ccccc3)sc12,28µM*
CN(C)C(=O)N1CCC2(CC1)CN(Cc1ccncc1)Cc1ccccc1O2,i
CN1CCOc2c(C(=O)NCCN3CCNC3=O)cc(-c3cccc4[nH]ccc34)cc21,32µM*
COc1ccc(-c2nc(C)nc3c2CN(Cc2ccc(NC(C)=O)cc2)CC3)cc1,22µM*
C[C@@H](NCc1cccc(Cl)c1)c1onc(-c2ccc(F)cc2)c1C(=O)O,i
O=C(O)C[C@@H]1CCN(S(=O)(=O)c2ccc(Cl)cc2)C[C@@H]1CC1=NCCc2cc(F)ccc21,i
Cc1ccccc1Nc1nc(NC2CCCC2)nc2c1cnn2C,i
CCc1cccc2c(C(=O)CSc3n[nH]c(C(C)C)n3)c[nH]c12,i
CC(Sc1ncnc2ccccc12)C(=O)NC(N)=O (configuration not stated),i
O=C(Cc1ccc(Cl)cc1)NC1CCN(c2cc(-c3cccs3)[nH]n2)C1 (configuration not stated),8.9µM*
Cc1ccc(Sc2ccc(NC(=O)c3ccccc3)cc2)c(C)c1,i
COc1ccc(OC)c(NC(=O)CN2CC3CC(C2)[C@H]2CCCC(=O)N2C3)c1 (some centres not stated),i
O=C(Cc1ccsc1)N1CCC(Nc2cccnc2)C1 (configuration not stated),i
Cc1ccc(C)c(C(=O)c2sc(Nc3ccc(F)cc3)nc2N)c1,i
FC(F)(F)c1cccc2c(N3CCOC(C(F)(F)F)C3)ccnc12 (configuration not stated),i
O=C(O)C[C@@H]1CCN(C(=O)Nc2ccc(C(F)(F)F)cc2)C[C@@H]1CCN1C[C@@H]2C[C@H](C1)c1cccc(=O)n1C2,i
SMILES,KDM5B inh
O=C(NCc1ccncc1)c1cc(-c2cccnc2)nc2ccccc12,i
COCCNC(=O)c1ccc2c(c1)NC(C)(COc1ccc(OC)cc1)CO2 (configuration not stated),35µM*
Cc1cc(NC(=O)C(C)Sc2nccn2-c2ccc(Cl)cc2)no1 (configuration not stated),i
CCC(C)(C)C1CCc2c(sc(NC(=O)/C=C/c3ccccc3)c2C#N)C1 (configuration not stated),i
Cc1ccc(-c2nc(C(=O)N3CCN(c4ccc(C)cc4C)CC3)no2)cc1,i
COc1cccc(CCNC(=O)c2c(C)noc2-c2ccco2)c1,i
O=C(NC1CCCCC1)[C@@H]1Cc2nc[nH]c2CN1Cc1ccc(C(F)(F)F)cc1,i
CCc1cc(Nc2ccc(OC)cc2)n2ncnc2n1,i
Cc1cc(NC(=O)C(C)C)ccc1Br,i
Cc1noc(-c2ccn3c(CNC(=O)C(C)c4ccccc4)nnc3c2)n1 (configuration not stated),28µM*
CCOC(=O)C1(Cc2ccccc2F)CCCN(C(=O)c2cccc(C(=O)OC)c2)C1 (configuration not stated),i
O=C(Nc1ccc(F)cc1F)Nc1ccccc1C(=O)NCCN1CCNC1=O,i
